The text below walks through data of the supplement of paper PMC12067926.

A number with no mark means an inactive call.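 The calls were made as follows: active = growth AUC significantly below the DMSO wells by Dunnett test; inactive = the rest.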

Compound in the experiment: O=C(Oc1ccccc1)n1c(C(F)(F)F)nc2cc(Cl)c(Cl)cc21
In words: relative growth (AUC of 72 h growth curve relative to DMSO control, dAUC) (ratio); higher = more growth (less inhibition), active = hit call of the paper. The settings on record: 20 µM. As for the experimental part:
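Environmental bacterial isolates (Iceland stream sediment and Silwood Park soil) and whole stream-sediment communities were grown in LB from a 1:100 dilution with each pesticide at 20 µM (1% DMSO). A600 was read hourly for 72 h and the area under a spline-fitted growth curve (AUC) was computed. dAUC is the mean AUC of 3 biological replicates divided by the mean AUC of the DMSO controls. Significance was tested by Dunnett's test against the DMSO control.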
With Pseudomonas 1 (Pseudomonas baetica), the relative growth is 0.741.
On to Rhizobium 1 (Rhizobium herbae), for which the relative growth was 0.0292 (active).
As for Pseudomonas 3 (Pseudomonas mandelii), the figure is 0.765 (active).
For Argrobacterium 1 (Agrobacterium sp.) the value was 0.752 (active); for Arthrobacter 2 (Arthrobacter humicola), 0.00975 (active); for Hymenobacter 1 (Hymenobacter glaciei), 0.165 (active).
As for “Prolinoborus 1 (Prolinoborus fasciculus)”, the figure is 0.283 (active); as for Neobacillus 1 (Neobacillus soli), 0.826.
Take Aeromonas 1 (Aeromonas sp. AE235): the relative growth was 0.32 (active).
Regarding “Microbacterium 1 (Microbacterium arborescens)”, the relative growth was 0.785 (active).
With Oryzobacter 1 (Oryzobacter terrae), the relative growth was 0.00822 (active).
In the case of Sphingomonas 2 (Sphingomonas sp.), the relative growth was 0.0208 (active).
Take Aeromonas 3 (Aeromonas popoffii): the relative growth is 0.337 (active).
For Community 4 the value was 0.809.
With Community 10, the relative growth is 0.772.
Pseudomonas 4 (Pseudomonas peli): the relative growth was 0.336 (active).
As for Pseudomonas 5 (Pseudomonas baetica), the figure is 0.765 (active); as for Aeromonas 2 (Aeromonas sobria), 0.0369 (active); as for Community 6, 0.563 (active).
For the target “Paenibacillus 1 (Paenibacillus castaneae)”, the relative growth is 0.00512 (active).
In the case of Arthrobacter 3 (Arthrobacter sp.), the relative growth was 0.0715 (active).
“Carnobacterium 1 (Carnobacterium gallinarum)”: the relative growth was 0.0839 (active).
In the case of Pseudomonas 6 (Pseudomonas sp.), the relative growth was 0.777.
Turning to Arthrobacter 1 (Arthrobacter humicola), the relative growth was 0.211 (active).
Take Community 7: the relative growth was 1.01.
Turning to “Pseudomonas 2 (Pseudomonas vancouverensis)”, the relative growth is 0.735 (active).
Regarding Community 9, the relative growth was 0.363 (active).
With “Flavobacterium 1 (Flavobacterium glaciei)”, the relative growth is 0.0789 (active).
For Serratia 1 (Serratia sp. 2015-2462-01), the relative growth was 0.366 (active).
“Flavobacterium 2 (Flavobacterium succinicans)”: the relative growth is 0.0416 (active).
As for Bacillus 1 (Bacillus foraminis), the figure is 0.747; as for Community 8, 0.787.
